Measured values reported in PubChem BioAssay (NCI).
This is part of a sample that, as a whole, favours compounds with a hit. Of some 79,000 tested, about 15% had one in any assay. Rule as the data show it: active = growth inhibition above about 70%; inactive = the rest.

Columns and labels:
[1] = NCI Yeast Anticancer Drug Screen. Data for the rad50 strain (AID 155);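 also: 0% = growth of vehicle-only cultures of the same strain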; settings: S. cerevisiae rad50 strain growth inhibition; at 50.0 µM; stronger effect = higher value
Summary of the method: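 Cells are treated with compound, grown, and their growth is then scored against vehicle-only cultures of the same repair-deficient yeast strain.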

[2] = NCI Yeast Anticancer Drug Screen. Data for the mec2-1 strain (AID 157); settings: S. cerevisiae mec2-1 strain, at 50.0 µM, stronger effect = higher value
Summary of the method: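 Using mec2-1 yeast: add compound, measure growth, express inhibition versus vehicle-treated cultures.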

[3] = NCI Yeast Anticancer Drug Screen. Data for the sgs1 mgt1 strain (AID 161);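 also: 0% = growth of cultures given vehicle only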; settings: S. cerevisiae sgs1 mgt1 strain, at 50.0 µM, stronger effect = higher value
Summary of the method: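 Compounds are added to genetically altered yeast, and growth is compared with cultures given vehicle alone to give percent inhibition.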

[4] = NCI Yeast Anticancer Drug Screen. Data for the cln2 rad14 strain (AID 165);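 also: 0% = growth equal to vehicle treated cultures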; settings: S. cerevisiae cln2 rad14 strain, at 50.0 µM, stronger effect = higher value
Summary of the method: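 Yeast strain cln2 rad14, bearing defects in cell cycle control and DNA repair, serves as the test system; values reflect growth inhibition compared with vehicle.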

[5] = NCI Yeast Anticancer Drug Screen. Data for the bub3 strain (AID 167); settings: S. cerevisiae bub3 mutant strain, at 50.0 µM, stronger effect = higher value
Summary of the method: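 Part of a panel of yeast mutants defective in DNA damage repair or cell cycle regulation. Each strain is grown with compound, and inhibition is calculated relative to solvent-treated cultures.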

[6] = NCI Yeast Anticancer Drug Screen. Data for the mlh1 rad18 strain (AID 175); settings: S. cerevisiae mlh1 rad18 strain growth inhibition; at 50.0 µM; stronger effect = higher value
Summary of the method: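 Steps: expose repair-defective yeast to compound; measure growth; express inhibition against vehicle-treated controls.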

Measured: growth inhibition

Cc1cc2[nH]c3ccccc3n2c(=O)c1N=Nc1ccccc1
inactive: [1] 3.1% | [2] 4.65% | [3] 9.75% | [4] -14.3% | [5] 7.05% | [6] 15.8%

O=C(/C=N\O)c1ccccc1[N+](=O)[O-]
inactive: [1] -5.6% | [2] -4.85% | [3] 7.6% | [4] -37.5% | [5] -1.35% | [6] -19.1%

Cc1cccc(CC(O)c2ccc(C=O)cc2)n1 (stereo not given)
inactive: [1] 20.6% | [2] 14.7% | [3] 6.75% | [4] 5.65% | [5] 14.4% | [6] 37.5%

CC1=CCC2N=C(c3ccccc3)CC2(C)C1=O (stereo not given)
inactive: [1] 27.4% | [2] 21.6% | [3] 24.3% | [4] -11.3% | [5] -46.2% | [6] -16.6%

CC(=O)c1ccc(N2CCCCC2)cc1
inactive: [1] -7.8% | [2] -12.2% | [3] 4.55% | [4] -3.1% | [5] 40% | [6] -14.4%

O=C1CCC(C2(O)c3ccccc3-c3ccccc32)C(=O)N1 (stereo not given)
inactive: [1] -20.7% | [2] -16.1% | [3] -22.3% | [4] 22.4% | [5] 4.65% | [6] 1.4%

Cc1ccc(C)c(NC(=S)Nc2ccccc2)c1
inactive: [1] 0.8% | [2] -9% | [3] 3.5% | [4] -24.6% | [5] 54% | [6] 1.7%

O=C(Nc1ccccc1[N+](=O)[O-])OCCOc1ccccc1
inactive: [1] 1.65% | [2] 21.2% | [3] 6.8% | [4] -7.2% | [5] 30.8% | [6] -9.85%

Clc1ccccc1OCCNC1CC1
inactive: [1] 20.7% | [2] -0.1% | [3] -10.8% | [4] -45% | [5] 4.95% | [6] 1.7%

COc1cc(C=NCc2ccccc2)cc(OC)c1O
inactive: [1] -1.05% | [2] 19.2% | [3] 4.7% | [4] -14.6% | [5] 19.8% | [6] 8.9%

CCOC(=O)NC(C)(C)CC(C)(C)C
inactive: [1] -0.6% | [2] -17.6% | [3] -4.7% | [4] 11.9% | [5] -18.6% | [6] 17.4%

CO/N=C\c1cc[n+](C)cc1
inactive: [1] 11.7% | [2] 24.6% | [3] 18.9% | [4] 30.7% | [5] 55% | [6] 19.2%

C/C(=N\N=C\N(C)S(=O)(=O)c1ccc(C)cc1)c1ccccc1
inactive: [1] -10.7% | [2] -2.8% | [3] -6.3% | [4] -6.25% | [5] 1.55% | [6] -2.7%

Cc1ccc(S(=O)(=O)OCC2CCC(=O)N2)cc1 (stereo not given)
inactive: [1] 20.4% | [2] -13.2% | [3] 0.5% | [4] -3.15% | [5] -3.9% | [6] 27.1%

CCCC(O)C(C)(C)[N+](=O)[O-] (stereo not given)
inactive: [1] 60.9% | [2] 5.45% | [3] 12.9% | [4] -2.85% | [5] 8% | [6] 9.95%

COC(=O)C1C(COS(C)(=O)=O)ON2CCC(OC)(OC)C12 (stereo not given)
inactive: [1] 4.85% | [2] 11.1% | [3] 17.8% | [4] -15.8% | [5] 7.3% | [6] 43.1%

c1ccc(CSC2(SCc3ccccc3)CCCC2)cc1
inactive: [1] -7.3% | [2] -19.3% | [3] -22.6% | [4] 11.8% | [5] -1.1% | [6] -4.45%

O=C1NCCCC1O (stereo not given)
inactive: [1] 0.5% | [2] -16.5% | [3] 8% | [4] 5.35% | [5] -6.1% | [6] -2.9%

COC1OC(C(C)Br)C2OC(C)(C)OC12 (stereo not given)
inactive: [1] 7.1% | [2] 21.4% | [3] 3.5% | [4] -6.2% | [5] 9.85% | [6] 27.4%

CC(=O)N(C)c1ccc(NC(=S)NC(=O)c2cccc([N+](=O)[O-])c2)cc1
inactive: [1] 3.55% | [2] 21.6% | [3] 6.9% | [4] -4.15% | [5] 27.5% | [6] 7.05%
